Laboratory results from PubChem BioAssay AID1159580 (chemical genetic matrix, 2015).
“And” between values parts separate entries of the source, which are not always exact repeats. Equal entries are not always repeated. The campaign covered roughly 5,500 compounds. About 2,000 (36%) were called active. Not shown: some 18% with an inconclusive outcome. Rule as the data show it: active = normalized growth mostly below about 0.91 (no sharp cut-off); inconclusive = no clear call, values can overlap the other calls; inactive = mostly above about 0.92. This is one part of the list.

Experiment: chemical genetic growth profiling, strain panel (AID 1159580);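 also: tested at 20 µM; growth read once vehicle control cultures reached saturation at 30 °C; 1 = growth at the plate median or of vehicle wells; lower values mean less growth of the strain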
Details: S. cerevisiae deletion strains, growth OD

Measured: normalized growth

CN1CCC(=C2c3ccccc3Sc3ccccc32)CC1
inactive: locus YAL013W, strain DEP1, active compounds read low 0.994 | locus YAL021C, strain ccr4, active compounds read low 0.936 | locus YAL026C, strain drs2, active compounds read low 0.994 | locus YAL030W, strain snc1, active compounds read low 1.03 | locus YBL061C, strain skt5, active compounds read low 1.04 | locus YBR009C, strain hhf1, active compounds read low 1.06 | locus YBR023C, strain chs3, active compounds read low 1.02 | locus YBR171W, strain sec66, active compounds read low 1.04 | locus YBR229C, strain ROT2, active compounds read low 0.998 | locus YBR231C, strain swc5, active compounds read low 1.05 | locus YBR279W, strain paf1, active compounds read low 1.02 | locus YCL011C, strain gbp2, active compounds read low 1.04 | locus YCL016C, strain dcc1, active compounds read low 1.03 | locus YCL029C, strain bik1, active compounds read low 1.05 | locus YCL061C, strain MRC1, active compounds read low 1.04 | locus YCL069W, strain vba3, active compounds read low 1.02 | locus YCR088W, strain abp1, active compounds read low 1.03 | locus YDL005C, strain med2, active compounds read low 1.05 | locus YDL035C, strain GPR1, active compounds read low 0.951 | locus YDL040C, strain nat1, active compounds read low 1.01 | locus YDL074C, strain BRE1, active compounds read low 0.986 | locus YDL101C, strain DUN1, active compounds read low 1.03 | locus YDL134C, strain PPH21, active compounds read low 1.01 | locus YDL185W, strain tfp1, active compounds read low 1.01 | locus YDL192W, strain arf1, active compounds read low 1.01 | locus YDR001C, strain nth1, active compounds read low 1.02 | locus YDR069C, strain doa4, active compounds read low 1.02 | locus YDR101C, strain arx1, active compounds read low 1.01 | locus YDR150W, strain NUM1, active compounds read low 1.01 | locus YDR159W, strain sac3, active compounds read low 1.07 | locus YDR162C, strain NBP2, active compounds read low 1.01 | locus YDR195W, strain ref2 1.11 | locus YDR297W, strain sur2, active compounds read low 1.03 | locus YDR318W, strain mcm21, active compounds read low 1.01 | locus YDR334W, strain swr1, active compounds read low 1.03 | locus YDR335W, strain msn5, active compounds read low 1.02 | locus YDR388W, active compounds read low 0.955 | locus YDR392W, strain spt3, active compounds read low 0.982 | locus YDR502C, strain sam2, active compounds read low 0.995 | locus YEL003W, strain gim4, active compounds read low 1.03 | locus YEL037C, strain rad23, active compounds read low 1.02 | locus YEL061C, strain CIN8 (second series), active compounds read low 1.02 | locus YEL061C, strain CIN8, active compounds read low 1.01 | locus YER015W, strain faa2, active compounds read low 1.01 | locus YER016W, strain bim1, active compounds read low 1.03 | locus YER110C, active compounds read low 1.01 | locus YER111C, strain swi4, active compounds read low 1.03 | locus YER155C, strain BEM2 (second series), active compounds read low 1.03 | locus YER155C, strain BEM2, active compounds read low 1.01 | locus YER167W, strain BCK2, active compounds read low 1.01 | locus YFR010W, strain ubp6, active compounds read low 0.999 | locus YGL078C, strain dbp3, active compounds read low 1.01 | locus YGL086W, strain mad1, active compounds read low 0.99 | locus YGL167C, strain pmr1, active compounds read low 1.03 | locus YGL173C, strain kem1, active compounds read low 1.04 | locus YGL227W, strain vid30, active compounds read low 1.03 | locus YGL240W, strain doc1, active compounds read low 1.06 | locus YGL248W, strain PDE1, active compounds read low 1 | locus YGL253W, strain hxk2, active compounds read low 1.01 | locus YGR078C, strain PAC10, active compounds read low 0.977 | locus YGR135W, strain pre9, active compounds read low 0.934 | locus YGR229C, strain SMI1, active compounds read low 0.839 | locus YHR013C, strain ard1, active compounds read low 0.934 | locus YHR027C, strain rpn1, active compounds read low 1.02 | locus YHR030C, strain SLT2, active compounds read low 1.01 and 0.969 | locus YHR079C, strain IRE1 (second series), active compounds read low 1.02 | locus YHR079C, strain IRE1, active compounds read low 0.986 | locus YHR094C, strain hxt1, active compounds read low 1.01 | locus YHR129C, strain ARP1, active compounds read low 1.01 | locus YHR142W, strain chs7, active compounds read low 0.98 | locus YHR200W, strain rpn10, active compounds read low 1.01 | locus YIL066C, strain RNR3, active compounds read low 1.01 | locus YIL073C, strain SPO22, active compounds read low 1.01 | locus YIL125W, strain kgd1, active compounds read low 1 | locus YIR030C, strain dcg1, active compounds read low 1.02 | locus YJL092W, strain hpr5, active compounds read low 1.02 | locus YJL095W, strain BCK1 (second series), active compounds read low 1.02 | locus YJL095W, strain BCK1, active compounds read low 0.974 and 0.973 | locus YJL115W, strain asf1, active compounds read low 1.02 | locus YJL129C, strain trk1, active compounds read low 1.07 | locus YJL134W, strain LCB3, active compounds read low 0.994 | locus YJL154C, strain vps35, active compounds read low 1.01 | locus YJL164C, strain tpk1, active compounds read low 1.02 | locus YJL166W, strain qcr8, active compounds read low 1.03 | locus YJL168C, strain set2, active compounds read low 1.01 | locus YJL187C, strain SWE1 (second series), active compounds read low 1.02 | locus YJL187C, strain SWE1, active compounds read low 1.02 | locus YJR043C, strain POL32, active compounds read low 1.07 | locus YJR066W, strain TOR1, active compounds read low 0.956
active: locus YBR021W, strain FUR4, active compounds read low 0.775 | locus YDR137W, strain rgp1, active compounds read low 1.2 [resistant] | locus YGR252W, strain gcn5, active compounds read low 0.765
